8 compounds from paper PMC5540273 (PLoS ONE, 2017) can be followed below.

Test systems include ROCK1; ROCK2; ROS1; S6K1; SBK1; SGK2; SGK3; SGK.
What all share (details): concentration: 1 μM, replicates: in singlicate; n = 1
Test [1] concerns RPS6KA4(Kin.Dom.1-N-terminal).
Test [2] relates to RPS6KA4(Kin.Dom.2-C-terminal).
Test [3] concerns RPS6KA5(Kin.Dom.1-N-terminal).
In test [4] the test system is RPS6KA5(Kin.Dom.2-C-terminal).
Test [5] concerns T1, RSK1(Kin.Dom.1-N-terminal).
T1 construct: gene RPS6KA1

Test [6] concerns T2, RSK1(Kin.Dom.2-C-terminal).
T2 construct: gene RPS6KA1

The subject of test [7] is T3, RSK2(Kin.Dom.1-N-terminal).
T3 construct: gene RPS6KA3

Test [8] deals with T4, RSK2(Kin.Dom.2-C-terminal).
T4 construct: gene RPS6KA3

Test [9] relates to T5, RSK3(Kin.Dom.1-N-terminal).
T5 construct: gene RPS6KA2

Test [10] deals with T6, RSK3(Kin.Dom.2-C-terminal).
T6 construct: gene RPS6KA2

Test [11] deals with T7, RSK4(Kin.Dom.1-N-terminal).
T7 construct: gene RPS6KA6

Test [12] has as its system T8, RSK4(Kin.Dom.2-C-terminal).
T8 construct: gene RPS6KA6
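Further: KINOMEscan kinase panel screen.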

For `Cc1c(O)cccc1Nc1ccnc2ccc(C(F)(F)F)cc12.Cl` [GW466413], the “%Inh” value in the test on ROCK1 is listed as 10%; in the test with ROCK2, 20%; with ROS1, 3%; in test [1] it was 17%; in [2], 0%; in [3], 32%. Moreover, the “%Inh” value in [4] came out at 0%; in test [5] it was 0%; in test [6], 2%; in test [7], 0%; in test [8] it was 16%; in [9], 0%. In addition, the “%Inh” value in test [10] turned out to be 0%; in test [11], 4%; in test [12], 0%; in the test with S6K1, 0%; with SBK1 it was 0%; in the test on SGK2, 0%. Moreover, the “%Inh” value in the test with SGK3 is reported as 2%; with SGK, 0%.

With `CC(=O)Nc1nc2cnc(Nc3cc(NC(=O)c4cccc(CCC#N)c4)ccc3C)nc2s1`, the “%Inh” value was 14% in the test with ROCK1; 15% in the test with ROCK2; 0% with ROS1; 0% in test [1]; 0% in test [2]; 15% in test [3]. In addition, the “%Inh” value in test [4] is given as 2%; in test [5], 0%; in [6] it was 0%; in [7] it was 5%; in [8], 6%; in [9] it was 0%. Further, the “%Inh” value amounted to 1% in [10]; 24% in test [11]; 0% in test [12]; 3% in the test on S6K1; 0% with SBK1; 0% in the test with SGK2. Further, the “%Inh” value with SGK3 is reported as 7%; in the test with SGK, 0%.

On to `Cc1cccc(-c2nc(C)cc(Nc3ccncc3)n2)n1` [GSK257997], for which the “%Inh” value with ROCK1 is recorded as 25%; with ROCK2 it was 10%; in the test with ROS1, 43%; in test [1] it was 8%; in [2], 0%; in [3], 7%. In addition, the “%Inh” value is given as 0% in [4]; 29% in test [5]; 2% in [6]; 0% in [7]; 22% in test [8]; 0% in [9]. Also, the “%Inh” value was determined as 0% in [10]; 0% in test [11]; 0% in test [12]; 1% in the test on S6K1; 4% in the test on SBK1; 0% in the test with SGK2. In addition, the “%Inh” value in the test with SGK3 worked out at 6%; with SGK it was 0%.

As for `Nc1ncnc2[nH]c(-c3ccccc3)nc12` [AH5015], the “%Inh” value is 11% in the test with ROCK1; 14% with ROCK2; 0% with ROS1; 15% in test [1]; 0% in test [2]; 5% in test [3]. For the same compound, the “%Inh” value stood at 0% in test [4]; 15% in test [5]; 0% in test [6]; 15% in [7]; 6% in [8]; 0% in [9]. In addition, the “%Inh” value in test [10] was 0%; in test [11] it was 9%; in test [12], 34%; in the test on S6K1 it was 22%; in the test on SBK1 it was 78%; in the test with SGK2 it was 5%. Moreover, the figures for the “%Inh” value in the test on SGK3 and in the test on SGK were 18% and 21%, respectively.

Consider `CC(C)(C)c1ccc(C(=O)Nc2cn3cc(-c4cccnc4)ccc3n2)cc1`, for which the “%Inh” value in the test with ROCK1 is given as 0%; with ROCK2, 7%; in the test with ROS1, 0%; in test [1], 15%; in test [2], 0%; in test [3] it was 0%. The “%Inh” value is reported as 6% in test [4]; 19% in test [5]; 42% in test [6]; 17% in test [7]; 0% in test [8]; 13% in [9]. The “%Inh” value in [10] worked out at 36%; in test [11], 4%; in test [12], 47%; in the test with S6K1 it was 11%; in the test on SBK1, 23%; with SGK2 it was 0%. Besides, the results for the “%Inh” value in the test on SGK3 and in the test on SGK were 13% and 0%, respectively.

Regarding `CN1C(=O)C(Nc2ccc(Cl)c(C(=O)O)c2)=C(c2ccc(Cl)cc2)C1=O` [SB-404290], the “%Inh” value in the test with ROCK1 turned out to be 5%; in the test on ROCK2, 0%; in the test on ROS1, 18%; in test [1], 0%; in test [2], 2%; in [3], 0%. The “%Inh” value in test [4] was 0%; in test [5] it was 0%; in [6], 12%; in test [7] it was 28%; in [8], 8%; in test [9] it was 0%. For the same compound, the “%Inh” value was 1% in test [10]; 33% in test [11]; 0% in test [12]; 53% with S6K1; 24% in the test on SBK1; 9% in the test on SGK2. For the same compound, the entries for the “%Inh” value in the test on SGK3 and in the test with SGK were 19% and 13%, respectively.

For `COc1cc2ncn(-c3cc(OCC4CCCO4)c(C(N)=O)s3)c2cc1OC` (stereo not shown) [GSK204607], the “%Inh” value in the test with ROCK1 is 0%; with ROCK2 it was 0%; with ROS1 it was 8%; in test [1], 0%; in test [2], 3%; in test [3], 9%. Further, the “%Inh” value in test [4] is 8%; in test [5] it was 13%; in test [6], 0%; in [7], 0%; in test [8] it was 0%; in [9], 9%. The “%Inh” value in test [10] was determined as 2%; in test [11], 0%; in test [12], 22%; in the test with S6K1, 0%; in the test on SBK1, 0%; in the test with SGK2 it was 0%. For the same compound, the “%Inh” value with SGK3 and in the test with SGK was 0% each time.

Take `Cc1cc(NCC(c2ccccc2)c2ccccc2)nc(NCc2ccc(C(F)(F)F)cc2)n1` [GW497681]: the “%Inh” value is 0% with ROCK1; 23% in the test on ROCK2; 0% with ROS1; 0% in test [1]; 0% in [2]; 0% in test [3]. The “%Inh” value worked out at 1% in [4]; 0% in test [5]; 6% in [6]; 0% in [7]; 4% in [8]; 0% in [9]. Also, the “%Inh” value in test [10] is listed as 1%; in test [11], 0%; in test [12] it was 28%; in the test on S6K1, 0%; with SBK1 it was 0%; in the test with SGK2, 0%. Moreover, the entries for the “%Inh” value in the test with SGK3 and in the test with SGK were 6% and 0%, respectively.
